Results from PubChem BioAssay AID504832 (National Center for Advancing Translational Sciences (NCATS), 2011).
Where “and” joins values, the source holds several entries; their conditions need not be identical. Identical values can stand only once. The whole screen tested about 310,000 compounds, of which about 18,000 (5.8%) were called active. Not shown: some 22% with an inconclusive outcome. For the sample, actives were picked, then their nearest neighbours and some compounds at random. A number with no mark means an inactive call. The call rests on the fitted dose curve; in most records, active means well fitted inhibition curve with a large enough effect; inconclusive means small, poorly fitted or top-dose-only effect, or another doubt; inactive means no such curve, though single readings can be large or run the other way.

Test: Primary qHTS for delayed death inhibitors of the malarial parasite plastid, 48 hour incubation
Conditions: P. falciparum luciferase growth in erythrocytes; series mostly up to 28.7 µM; activity change, negative = inhibition: at the top concentration
Method in brief: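 Parasite viability was followed by luminescence of a genomically integrated firefly luciferase. Cultures held 0.1% parasitemia at 2% hematocrit (final), incubated under 5% CO2 at 37 C.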
On the % scale 0 is the no-effect control and ±100 the full control effect; potency means the concentration at half of the fitted maximal effect.

SMILES	activity change, negative = inhibition	Potency
COc1ccc(C(=O)N2CCN(c3ccc(C(C)=O)cc3F)CC2)cc1S(=O)(=O)NC1CC1	17.8%	
COc1cccc(NC(=O)CN(C)C(=O)CSC(=S)N2CCCC2)c1	6.54%	
Cc1[nH]c2ccccc2c1C(=O)CN1CC(C)CC(C)C1 (centres undefined)	-1.93%	
COc1cc2[nH]c(=O)n(Cc3ccc(C(=O)NC4CCN(Cc5ccccc5)CC4)cc3)c(=O)c2cc1OC		13.1 µM (active)
CCCCN(CCCC)CCC(O)c1cc2c(Cl)cc(Cl)cc2c2cc(C(F)(F)F)ccc12 (centres undefined)		3.2 nM (active) and 4.1 nM (active)
COc1ccc(/C=C/C2=CC(C)(C)NC(=S)N2)c(OC)c1		10.4 µM (active)
COc1ccc(OCc2cc(C(=O)N3CCCC3)no2)c2ccccc12	-19.2%	
CCCOc1ccc(C(=O)NCCc2ccccc2)cc1	252%	
Cc1cc(N2C(=O)C(O)=C(C(=O)c3ccc(C)o3)C2c2ccc(OCc3ccccc3)cc2)no1 (centres undefined)	5.29%	
Cc1n[nH]c(=O)n1-c1ccc(Oc2ccccc2)cc1	87.2%	
COc1ccc(/C=C/C(=O)c2ccc(OC)cc2O)cc1	34.8%	
COc1ccc(NC(=O)CSc2ccc(-c3ccco3)nn2)c(OC)c1	-14.8%	
O=C(O)CSCC(=O)Nc1cccc(C(F)(F)F)c1	7.05%	
O=C(Nc1cccc(S(=O)(=O)N2CCCCC2)c1)c1ccc2c(c1)OCO2	11.6%	
CCOC(=O)c1cccc(NC(=O)CN(c2ccc(C)cc2)S(=O)(=O)c2c(C)noc2C)c1		8.28 µM (active)
C=CCNC(=O)c1ccccc1SCc1c(C)noc1C	18.5%	
CCCCNC(=O)N(O)C1N(/N=C/c2ccc(N(C)C)cc2)C(=S)SC1(C)C (centres undefined)	-2.29% [at 0.00184 µM]	
CNS(=O)(=O)c1ccc(NC(=O)Nc2ccc3c(c2)OCO3)cc1	125%	
O=C(c1ccc(Cl)c(S(=O)(=O)N2CCCCCC2)c1)N1CCN(c2ccc(O)cc2)CC1		13.1 µM (active)
CN(Cc1ccccc1)C(=O)C(=O)c1cn(CC(=O)N2CCCC2)c2ccccc12	-2.31%	
CCC(CC)c1nnc(NC(=O)C2=COCCO2)s1	29%	
N#Cc1ccc(Oc2cc(C(F)(F)F)nc(-c3ccccn3)n2)cc1	22.8%	
Cc1ccc(-c2csc(NC(=O)c3cnccn3)n2)cc1C	20.3%	

SMILES	activity change, negative = inhibition	Potency
Cc1cc(C)c2c(=O)[nH]c(SCC(=O)Nc3ccc(Br)cc3)nc2n1	21.1%	
O=C(CN1CCN(S(=O)(=O)c2ccc(Br)cc2)CC1)Nc1ccccc1C(=O)c1ccccc1		13.1 µM (active)
CCC(=O)Nc1ccc(-c2ccc(N3CCCCC3)nn2)cc1	-19.4%	
N#Cc1ccc(C2N=C(c3ccccc3)NO2)cc1 (centres undefined)	270%	
CC1CCN(C(=O)c2ccc3c(=O)n4c(nc3c2)CCCCC4)CC1	31.7%	
O=C1CC(NNc2ccccc2)C(=O)N1c1cccc(Cl)c1 (centres undefined)	18.9%	
O=C(COC(=O)Cc1ccccc1F)NNC(=O)c1ccc(Cl)cc1	37.3%	
O=C(Cn1nc(C(=O)O)c2ccccc2c1=O)Nc1ccc(F)cc1	29%	
O=C(NCCc1ccc(Cl)cc1)c1cccc(N2CCCC2=O)c1	58.9%	
CCOc1cccc(NC(=O)C2CCCN(S(=O)(=O)c3ccc(OC)cc3)C2)c1 (centres undefined)		4.65 µM (active)
CCOc1ccc(CN(Cc2ccco2)C(c2cccs2)c2nnnn2C(C)(C)C)cc1 (centres undefined)		3.29 µM (active)
Cc1cc(C)cc(C(=O)NC(CC(N)=O)c2ccc(N3CCC(N4CCCCC4)CC3)c([N+](=O)[O-])c2)c1 (centres undefined)	-1.82%	
O=C(CN1CCc2cc3c(cc2C1)OCCCO3)Nc1ccccc1	3.97%	
CCOc1ccc(NC(=O)C2CCCN(C(=O)Nc3ccccc3)C2)cc1 (centres undefined)	-21.5%	
O=C(CSc1nc(Nc2ccccc2)nc(N2CCOCC2)n1)Nc1cc(Cl)ccc1O		1.17 µM (active)
O=C(NC1(C(F)(F)F)NC(=O)N(C2CCCCC2)C1=O)c1ccco1 (centres undefined)	8.82%	
COc1cc2c(cc1NC(=O)COC(=O)/C=C/c1ccccc1)oc1ccccc12	19.8%	
CNC(=O)COC(=O)c1cc(-c2ccc(OC)cc2)nc2ccccc12	67.7%	
O=C(O)[C@@H]1CCCN1c1ncnc2sc3c(c12)CCC3	6.15%	
O=C(/C=C/Nc1ccccc1OC(F)(F)F)C(F)(F)F	64%	
CC(C)N(C(=O)c1ccc(-c2ccccc2F)cc1)C(C)C		10.4 µM (active)
COc1ccc(Cl)cc1C(=O)NNC(=S)NC1CCCC1	-17.5%	
COc1ccc(C)cc1NC(=O)CSc1ccc(Cl)cc1	-12.7%	

SMILES	activity change, negative = inhibition	Potency
Cc1cc(Cl)c2oc(C(=O)N(C)C(C)c3ccccn3)c(C)c2c1 (centres undefined)	8.93%	
Cc1cccc2c1N(CC(=O)OC(C)C)C(=O)C2=O	13.8%	
O=C(N/N=C/c1c[nH]c2ccccc12)c1ccccc1O	-19.7%	
Clc1ccc(CSc2nnc3c(n2)[nH]c2ccccc23)cc1		5.22 µM (active)
N#Cc1c(-c2ccccc2)nc(SCc2ccc([N+](=O)[O-])cc2)[nH]c1=O	19.2%	
CCC1=NN2C(=N)/C(=C/c3cc(C)n(-c4ccccc4)c3C)C(=O)N=C2S1	-0.786%	
CC(=O)Nc1ccc(SC[C@H](Cc2ccccc2)N2CC[C@@H](C)CCC2=O)cc1		6.57 µM (active)
O=C1OC(c2ccc(Cl)cc2)=N/C1=C\c1cccnc1	8.84%	
Cc1cc(C)cc(Oc2nc3c(C)cccn3c(=O)c2/C=C(\C#N)C(=O)NC2CCS(=O)(=O)C2)c1 (centres undefined)		13.1 µM (active)
O=C1C=C(c2cccc(Br)c2)C[C@@H](c2ccc(F)cc2)C1		2.94 µM (active)
CCOc1ccccc1OCCCNCc1ccccc1	-4.88%	
O=C(N/N=C/c1cccc(OCc2ccccc2)c1)c1ccc(Br)o1		9.28 µM (active)
C/C(=N/NC(=O)CN1CCN(S(=O)(=O)c2ccc(Br)cc2)CC1)c1ccncc1	0%	
CC1CCCCC12NC(=O)N(CC(=O)Nc1ccc(S(=O)(=O)Nc3ncccn3)cc1)C2=O (centres undefined)	6.18%	
NS(=O)(=O)c1ccc2nc(NC(=O)CS(=O)(=O)c3ccc(F)cc3)sc2c1	0.278%	
O=C(O)C1CSC(c2cccnc2)N1 (centres undefined)	23.7%	
CCOC(=O)c1c(-c2ccc(C)cc2)csc1/N=C(\C)C1=C(O)c2ccccc2C1=O	-24.3%	
COc1cc(/C=N/NC(=O)c2ccccc2)ccc1OS(=O)(=O)c1ccccc1		10.4 µM (active)
C=CCOc1ccc(C(=O)Nc2ccccc2C(=O)N2CCCC2)cc1	-4.59%	
O=C(NCc1ccco1)/C(=C/c1ccco1)NC(=O)c1ccccc1	-2.37%	
CC(=O)c1c(C)[nH]c(C(=O)OCC(=O)Nc2c(C)n(C)n(-c3ccccc3)c2=O)c1C	2.3%	
COc1ccc(CCN=C2SCC(=O)N2Cc2ccccc2)cc1OC	-10.1%	
O=C(CN(C(=O)c1csnn1)c1ccc(Br)cc1)NC1CCCC1	18.7%	
